# In the supplement of paper PMC6555819:
# Legend:
# Test in all cases: PBM binding z-score (relative to random genomic background probes); higher = stronger binding; sequences stand for … in GC…GCGATTGACAGCGTAGAATGAAGG
# [1] = system: FXR:RXRa (NR concentration 270 nM, RXRa partner concentration 90 nM)
# How it was run: (§1)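 Binding z-scores take random background probes as their reference. They come from custom Agilent 4×180K protein-binding microarrays incubated 1 h with ligand-free nuclear receptor dimers, with antibodies against each partner (one per run) detecting binding. Scanned fluorescence was regression-normalized.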
# [2] = system: LXRa:RXRa (NR concentration 270 nM, RXRa partner concentration 90 nM)
# How it was run: as §1
# [3] = system: LXRa homodimer (NR concentration 270 nM)
# How it was run: as §1
# [4] = system: LXRb:RXRa (NR concentration 270 nM, RXRa partner concentration 90 nM)
# How it was run: as §1
# [5] = system: LXRb homodimer (NR concentration 270 nM)
# How it was run: as §1
# [6] = system: PPARa:RXRa (NR concentration 270 nM, RXRa partner concentration 90 nM)
# How it was run: as §1
# [7] = system: PPARg:RXRa (NR concentration 180 nM, RXRa partner concentration 90 nM)
# How it was run: as §1
# [8] = system: PPARg:RXRa 270nM:90nM, anti-RXR (NR concentration 270 nM, RXRa partner concentration 90 nM)
# How it was run: as §1
# [9] = system: PPARg:RXRa 30nM:10nM, anti-RXR (NR concentration 30 nM, RXRa partner concentration 10 nM)
# How it was run: as §1
# [10] = system: PPARg:RXRa 90nM:30nM, anti-RXR (NR concentration 90 nM, RXRa partner concentration 30 nM)
# How it was run: as §1
Sequence,PBM binding z-score [1],PBM binding z-score [2],PBM binding z-score [3],PBM binding z-score [4],PBM binding z-score [5],PBM binding z-score [6],PBM binding z-score [7],PBM binding z-score [8],PBM binding z-score [9],PBM binding z-score [10]
GCGACTGGGGCATCAGCAGGTCACCATAACTTAA,0.886,1.37,0.749,2.27,-0.977,2.79,2.16,2.13,0.0296,1.03
TCATATAGGTAATACAGGTGAAAGTCGGCATCTA,1.2,1.54,0.569,1.2,0.365,2.06,1.67,2.61,4.12,3.5
CGTCCAAAGTCAGAGAGGTCAGTGAATGCCGAGT,1.93,2.04,1.25,1.98,0.362,2.51,0.249,0.942,-0.0025,0.475
AGTCAAAGTTCATCTAGGTAACGTCAGATATGCT,6.97,6.1,5.62,4,1.91,4.87,6.42,6.54,3.63,5.58
CGTCCAAGGTCATAGGAGGTCTGTGAAGACAGAT,7.54,5.3,0.925,4.01,0.481,5.64,4.98,5.2,1.89,3.88
CCAGTCAGGTGAGAAGGTAACTCAGCCTCGATTA,0.104,0.00917,-0.218,-0.0607,-0.774,0.601,0.294,1.13,-0.0852,0.619
TAGCCTAGATCATGGGCCAGTATACCACGCGAAC,-0.688,-0.764,-0.759,-0.614,-0.395,-0.574,0.555,-0.555,-0.628,-0.462
CGAACTAGGTCCAGGACAGTGAATCTCCGCACGC,-0.204,-0.571,-0.353,-0.95,-0.661,-0.195,0.3,-0.587,-0.632,-0.449
AGAATGAGGTTATACGCAGATCAGGGAAGAAAGT,2.11,2.13,-0.247,1.68,-0.102,3.39,1.58,2.01,0.827,1.45
CTTCAAAGTTCAAGGTAACGTAACAGAAAGCAGC,5.99,5.87,3.59,3.5,1.19,4.48,2.86,3.83,1.15,2.43
ACTAGCAGCCCAAGTTTGGGTCACTCAAACAAAG,-0.21,-0.0985,-0.387,0.667,-0.605,0.976,-0.169,0.0773,-0.863,-0.372
GCTCGAAGGACAAGGTCAGAGCTTTGTCCGTAGA,1.53,1.79,-0.456,0.996,-0.575,2.56,0.738,1.72,-0.296,0.829
TCATATTGGTAATACAGGTGAAAGTCGGCATCTA,1.28,1.16,0.763,1.2,0.359,1.79,1.09,2.7,3.88,3.11
TCGCCTAGGTCATTGGGCCAGTATAGTACGCATC,4.27,2.83,0.548,2.4,-0.239,3.61,3.1,3.57,2.21,2.73
CCAGCCAGGTGAGAAGGTAACTCAGCCTCGATTA,-0.27,-0.406,-0.377,-0.292,-0.967,0.458,0.262,1.03,-0.318,0.318
GCTTACGGGTCAAGGGTTATAGCATGAATAGAAT,7,4.33,-0.0628,4.68,0.59,6.34,9.43,7.41,6.16,8.05
ACTATTAGTTGACTTAGGGCAACCGCTACGACGC,0.0697,0.317,-0.0272,-0.056,0.492,-0.0454,0.482,-0.131,0.1,-0.0911
CGTCCAAGGTCAAAGCTCAGTGAAGAGATGACGG,7.32,5.36,0.938,3.83,0.937,5.37,4.98,5.4,2.13,4.12
ATCGAAAGGTCGTGCGGTGAGTATACAGAAAGGC,5.34,4.25,0.222,3.12,1.5,4.84,3.25,3.58,1.04,2.23
ACTCGGAGGACAACGGTCAGAGCTACGCCAGTGA,0.0223,-0.221,-0.37,-0.773,-0.828,-0.354,0.852,0.638,-0.439,0.354
AATACAGGGTCACTAGTCCAGAGTAGGTACGAAT,5.5,4.68,0.946,3.94,1.32,5.09,5.61,5.17,1.77,3.89
ATATGTAGGTTATCCGGTCATTCAGTTTGCGCAT,1.83,2.69,4.12,1.78,1.15,3.71,5.51,5.16,2.68,4.49
TCTTGTAGATCAATAGGGGTTAAGAAAGTGCGCT,1.29,4.13,0.187,2.93,0.868,2.7,0.337,2.1,2.94,2.42
